# Most compounds without a hit are left out; they make up all but 3.7% or so of the library.
# Tau fibril FP – qHTS for Inhibitors of Tau Fibril Formation, Fluorescence Polarization. Microtubule-associated protein tau (Homo sapiens), P10636. K18 P301L tau heparin fibrillization, Alexa594 FP, 6 h. Potency, µM (series often up to 57.7 µM), most hits filed as inhibitors. 280,000 tested, 0.39% active. AID 1468, 2008; further: nearly all actives have a fitted effect of over 55% in size
# Target sequence (P10636 561-689 P618L limits assumed): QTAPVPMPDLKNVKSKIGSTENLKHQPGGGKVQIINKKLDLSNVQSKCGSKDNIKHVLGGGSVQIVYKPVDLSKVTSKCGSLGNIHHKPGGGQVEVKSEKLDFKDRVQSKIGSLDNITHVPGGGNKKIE
#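 Compound effects on tau fibrillization are measured by Alexa 594 fluorescence polarization (ex 555, em 632 nm). K18 P301L tau is used at 15 uM with 0.24 uM labeled tracer, and 20 uM heparin induces aggregation over 6 hr at 37 C.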
# HttQ103 aggreg – qHTS Multiplex Assay to Identify Dual Action Probes in a Cell Model of Huntington: Aggregate Formation (GFP); Potency, µM (series often up to 46.1 µM), hits mostly inhibitors; 220,000 tested, 1.1% active; PC12 HttQ103-GFP aggregates, Acumen cytometry, 40 h; further: nearly all actives have a fitted effect of over 60% in size
#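 Inducible Q103 Huntingtin exon 1–GFP PC12 line, 1500 cells/well in phenol red free DMEM with 5% equine and 5% calf serum. Tebufenozide 100 nM induced expression; compounds titrated; aggregates quantified by cytometry.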
# HTT ATP protect – qHTS Multiplex Assay to Identify Dual Action Probes in a Cell Model of Huntington: Cytoprotection (ATP); PC12 HTT-Q103 induced, cytoprotection, ATP luminescence, 40 h; Potency, µM (titrated, usually from 56.4 µM), actives largely listed as activators; 230,000 tested, 0.14% active; AID 1471, 2008; further: nearly all actives have a fitted effect of over 45% in size
#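 Huntington model: PC12 line, ecdysone-inducible HTTQ103 exon1–GFP, tebufenozide 100 nM. Test articles in a dose series. Endpoint luminescence from cellular ATP.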
# Tau fluor cs – Counterscreen qHTS for Inhibitors of Tau Fibril Formation, Fluorescence Polarization; tau K18 P301L Alexa594 fluorescence, heparin fibrillization; Potency, µM (titrated, usually from 57.7 µM); 280,000 tested, 0.93% active; AID 1463, 2008; further: nearly all actives have a fitted effect of over 55% in size
#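 Human K18 P301L tau (15 uM unlabeled plus 0.24 uM Alexa 594-labeled, final) in 100 mM sodium acetate pH 7 was mixed with compound and 20 uM heparin and incubated 6 hr at 37 C.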
# Tau ThT inhib – qHTS for Inhibitors of Tau Fibril Formation, Thioflavin T Binding. Microtubule-associated protein tau (Homo sapiens), P10636. 270,000 tested, 2.1% active. Potency, µM (highest dose often 57.4 µM), usual class: inhibitors. AID 1460, 2008. recombinant tau K18 P301L (four-repeat tau fragment), heparin-induced fibrillization, ThT fluorescence; further: nearly all actives have a fitted effect of over 55% in size
#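 Tau K18 P301L fragment (15 uM unlabeled plus 0.24 uM Alexa 594-labeled) in 100 mM sodium acetate pH 7 with compound, fibrillization induced by 20 uM heparin for 6 hr at 37 C. Thioflavin T (30 uM) added, fluorescence read after 1 hr (ex 450, em 510 nm).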
# Numbers stand for hits; 0 = inactive; ? = inconclusive; - = not tested or not shown; [ ] = dose if it differs, or a comment. The call rests on the fitted dose curve; in most records, active means well fitted curve in the direction sought with a large enough effect; inconclusive means small, poorly fitted or top-dose-only effect, or another doubt; inactive means no such curve, though single readings can be large; an effect the other way counts as inactive or inconclusive.
SMILES,Tau fibril FP,HttQ103 aggreg,HTT ATP protect,Tau fluor cs,Tau ThT inhib
C/C(=N\OCC(=O)Nc1ccc2c(c1)OCCO2)c1ccc2c(c1)OCCO2,0,28µM,0[10 µM],0,?
CCOc1ccc(N=C(NN)c2ccc3ccccc3n2)cc1,0,0,0[10 µM],?,10µM
Cn1c(-c2c(N)n(CCc3ccccc3)c3nc4ccccc4nc23)nc2ccccc21,0,0,0,13µM[quencher],?
Cc1nc2ccc([N+](=O)[O-])cc2nc1C,0,0,0,0,0
Cc1c(Cl)cccc1NC(=O)CN1C(=O)CCn2nc(-c3cccn3C)cc21,0,-,-,0,0
O=C(/C=C/c1cccc(O)c1)c1ccc(N2CCOCC2)cc1,0,0[9.22 µM],0[10 µM],?,3.5µM
Cc1ccc(C2C(C=Nc3c(C)n(C)n(-c4ccccc4)c3=O)=C(c3ccccc3)Oc3ccccc32)cc1 (stereo not given),0,22µM,0,0,0
CCCCN(CCCC)C(=S)N/N=C/c1c(C)[nH]n(-c2ccccc2)c1=O,0,11µM,0,?,?
CCc1ccc(NC(=O)N2CC(C)Oc3ccc(C)cc32)cc1 (stereo not given),0,-,-,2.5µM[quencher],0
Cc1ccc(N=Cc2ccc[nH]2)c(O)c1,?,0,0,?,15.8µM
CC(C)(C)c1ccc(C(=O)Nc2sc3c(c2C(=O)O)CCC3)cc1,0,0[9.22 µM],0[10 µM],?,14.1µM
O=[N+]([O-])c1cccc(-c2ccc(C(=S)N3CCOCC3)o2)c1,0,0[9.22 µM],0[10 µM],0,0
CCn1c2ccc(OC)cc2c2nc3ccccc3nc21,0,0,0[10 µM],0,0
Cc1ccc(C(=O)/C=C/c2ccccc2[N+](=O)[O-])cc1,0,0[9.22 µM],0[10 µM],0,?
COc1ccc(C(=O)COC(=O)c2ccccc2NS(=O)(=O)c2ccc(O)c([N+](=O)[O-])c2)cc1,0,0[9.22 µM],0[10 µM],0,15.8µM
Fc1ccc(/C=N/c2c(-c3ccc(F)cc3)nc3n2CCS3)cc1,0,0,0,0,?
Cc1cccc(N=Nc2cnc(N)s2)c1,0,0[9.22 µM],0[10 µM],?,5µM
COC(=O)[C@@H](c1ccccc1Cl)N1CCc2sccc2C1,0,-,0,0,0
O=C(CCCN1C(=O)c2cccnc2Oc2ccc(Cl)cc21)NCc1ccccc1F,0,-,-,0,0
CSc1ccccc1NC(=O)C(=O)c1c[nH]c2ccccc12,10µM,0,0,?,0
COc1ccccc1OCC(=O)NNc1c2ccccc2nc2ccccc12,?,0[9.22 µM],0[10 µM],16µM[quencher],18µM
[Cu].[NH-][C@H](CC(=O)O)C(=O)O.[NH-][C@H](CC(=O)O)C(=O)O,-,-,0[10 µM],-,-
Cc1oc2c(CN(C)C)c(O)ccc2c(=O)c1-c1cscn1,0,0,0[10 µM],0,0
COc1cc(C2N3CC4(C)CN2CC(C)(C3)C4)ccc1O (stereo not given),0,0,0[10 µM],0,0
CC(=O)c1c(C)c(C)c2n1CCn1c(C)ccc1-2,0,0[9.22 µM],0[10 µM],?,16µM
SMILES,Tau fibril FP,HttQ103 aggreg,HTT ATP protect,Tau fluor cs,Tau ThT inhib
COc1ccc(C2N(c3ccccc3)CCN2c2ccccc2)cc1O,0,0[9.22 µM],0[10 µM],14.1µM[quencher],?
O=C(Nc1nnc(C2CC2)s1)C1COc2ccccc2O1 (stereo not given),0,0,0[10 µM],0,0
Nc1ccc2c(c1)OC1(CCCC1)O2,0,0[9.22 µM],0,?,12.6µM
Cc1cc(SCC(=O)N/N=C/c2ccc(O)c(O)c2)c(C)cc1Br,0,?,0,14µM[quencher],?
Cc1ccc(C)n1-c1sc2c(c1C(=O)O)CCCC2,?,?,-,0,?
CN(C(=O)Cn1c(=O)n(CCC(=O)NCc2ccc3c(c2)OCO3)c(=O)c2sccc21)c1ccccc1,0,-,-,0,0
COc1cc(/C=N/NC(=O)[C@H](Cc2c[nH]c3ccccc23)NC(=O)OCC(C)C)cc([N+](=O)[O-])c1O,?,0,0[10 µM],?,14µM
Cc1cccc(N2C(=O)C(Cl)=C(N3CCOCC3)C2=O)c1,25µM,0[9.22 µM],0[10 µM],?,16µM
COc1cc(C=C2C(=O)OC(c3ccccc3)OC2=O)cc(Br)c1O (stereo not given),0,0,0,0,0
Cc1sc2ccccc2[n+]1CCC(C)S(=O)(=O)[O-] (stereo not given),0,0,0,0,?
CCOc1ccc(-c2nc(SCC(=O)Nc3ccc4c(c3)OCCO4)c(-c3ccc(F)cc3)[nH]2)cc1,0,-,-,14.1µM[quencher],0
COc1ccc(Oc2ncc3nc(-c4cccc(C#N)c4)c(=O)n(CCC#N)c3n2)cc1,-,-,0,-,-
Cc1cc(C)c2nc(SC(C)C#N)cc(C)c2c1 (stereo not given),0,0,0.63µM,0,?
CCCCC[C@H](O)/C=C/[C@H]1C=CC(=O)[C@@H]1C/C=C\CCCC(=O)O,0,0,0,0,0
CCCCn1cc(S(=O)(=O)c2ccc(C)c(C)c2)c(=O)c2cc(F)c(N(CC)CC)cc21,0,-,-,0,0
CC(=S)/C=C1\Sc2ccccc2N1C,0,0,0,0,14µM
COc1ccc(/C=C/C(=O)Nc2ccc3nc4c(c(Nc5ccccc5OC)c3c2)CCCC4)cc1,?,-,-,?,10µM
COc1ccc(-c2[nH]c(-c3cccc(OC)c3)nc2SCC(=O)Nc2ccc3c(c2)OCO3)cc1,0,-,-,6.31µM[quencher],?
CCOC(=O)c1c(C)oc2ccc(OCC(N)=O)cc12,0,0,0[10 µM],0,0
CCOC(=O)C1CCCN(C(=O)c2ccc3c(c2)sc2nc(-c4cccc(OC)c4)cn23)C1 (stereo not given),0,-,-,0,0
O=[N+]([O-])c1ccc(C[n+]2cccc3ccccc32)cc1,0,0,0[10 µM],0,0
Cc1cc(=O)oc2cc(Oc3ccc([N+](=O)[O-])cc3[N+](=O)[O-])ccc12,0,?,0[10 µM],12.6µM[quencher],?
COc1cccc(C(=O)Nc2ccc(Cl)c(-c3nc4ccccc4[nH]3)c2)c1,25µM,-,-,?,?
Cc1[nH]n(-c2ccccc2)c(=O)c1C=NCc1ccncc1,0,0[9.22 µM],0[10 µM],0,0
CCOC(=O)N1CC=C2C(C#N)=C(N)C(C#N)(C#N)[C@H](c3ccsc3)[C@H]2C1,?,0.56µM,0,0,?
Cc1nc([N+](=O)[O-])c(Br)n1Cc1ccc(Cl)c(Cl)c1,0,8.9µM,0[10 µM],0,0
O=c1c(O)c(-c2cccs2)oc2ccccc12,0,11.2µM,0[10 µM],0,0
CCOC(=O)N1CCN(S(=O)(=O)c2ccc(C(=O)Nc3nnc(C)o3)cc2)CC1,0,?,3.5µM,0,0
CCCCC[n+]1cccc2c3ccccc3ccc21,0,2.51µM,0,0,0
